According to PubChem BioAssay AID743364 (National Center for Advancing Translational Sciences (NCATS), 2014):
The source made the active and inactive calls. Calls follow the shape of the dose curve; as a rule, active = well fitted curve in the direction sought with a large enough effect; inactive = no such curve, though single readings can be large or run the other way.

Assay: qHTS profiling of inhibitors of Plasmodium falciparum (3D7) proliferation (acoustic dispense)
Settings: P. falciparum 3D7 in erythrocytes, SYBR Green, 72 h; series mostly up to 49.8 µM

outcome, inactive:
COc1cc2nc(N3CCCN(C)CC3)nc(NC3CCN(Cc4ccccc4)CC3)c2cc1OC
COc1cc(NCc2ccc3nc(N)nc(N)c3c2C)cc(OC)c1OC
COc1cc(C)c2c(Oc3cccc(C(F)(F)F)c3)c(OC)cc(NCCCC(C)N)c2n1 (centres undefined)
CN[C@@H](C)C(=O)N[C@H]1CCCC[C@H]2CC[C@@H](C(=O)N[C@@H](c3ccccc3)c3cn(CCCCc4ccc(CCCCn5cc([C@@H](NC(=O)[C@@H]6CC[C@@H]7CCCC[C@H](NC(=O)[C@H](C)NC)C(=O)N76)c6ccccc6)nn5)cc4)nn3)N2C1=O
CS(=O)(=O)CCNCc1ccc(-c2ccc3ncnc(Nc4ccc(OCc5cccc(F)c5)c(Cl)c4)c3c2)o1
COc1ccc2nc3cc(Cl)ccc3c(Nc3cc(CN4CCCC4)c(O)c(CN4CCCC4)c3)c2n1
C=C[C@@H]1CN2CC[C@@H]1C[C@H]2[C@H](O)c1ccnc2ccc(OC)cc12
C=CCNC1=C2C[C@@H](C)C[C@H](OC)[C@@H](O)[C@@H](C)C=C(C)[C@H](OC(N)=O)[C@@H](OC)C=CC=C(C)C(=O)NC(=CC1=O)C2=O
CC(=NNC(=S)N1CCC1)c1ccccn1
CC[C@@]1(O)C[C@H](O[C@H]2C[C@H](N(C)C)[C@H](O[C@H]3C[C@H](O)[C@H](O[C@H]4CCC(=O)[C@H](C)O4)[C@H](C)O3)[C@H](C)O2)c2c(cc3c(c2O)C(=O)c2c(O)cccc2C3=O)[C@@H]1C(=O)OC
C=CCNc1c(O)cc2c(O)c1C[C@@H](C)C[C@H](OC)[C@@H](O)[C@@H](C)C=C(C)[C@H](OC(N)=O)[C@@H](OC)C=CC=C(C)C(=O)N2
Cn1c(=O)n(-c2ccc(C(C)(C)C#N)cc2)c2c3cc(-c4cnc5ccccc5c4)ccc3ncc21
CO[C@H]1C=CO[C@@]2(C)Oc3c(C)c(O)c4c(O)c(c(C=NN5CCN(C)CC5)c(O)c4c3C2=O)NC(=O)C(C)=CC=C[C@H](C)[C@H](O)[C@@H](C)[C@@H](O)[C@@H](C)[C@H](OC(C)=O)[C@H]1C
CCCCN(CCCC)CCC(O)c1cc2c(Cl)cc(Cl)cc2c2cc(C(F)(F)F)ccc12 (centres undefined)
Cc1cn[nH]c1
CC(=O)Nc1nc(C)c(-c2ccc(Cl)c(S(=O)(=O)NCCO)c2)s1
O=C1NC(=O)C(=Cc2ccc3nccc(-c4ccncc4)c3c2)S1
COC(=O)c1ccc2c(C(=Nc3ccc(N(C)C(=O)CN4CCN(C)CC4)cc3)c3ccccc3)c(O)[nH]c2c1
CCNC(=O)c1noc(-c2cc(C(C)C)c(O)cc2O)c1-c1ccc(CN2CCOCC2)cc1
CCN(CC)Cc1cc(Nc2ccnc3cc(Cl)ccc23)ccc1O
CCCC[C@@H]1C[C@@H](C(=O)NC([C@H](C)Cl)[C@H]2O[C@H](S)[C@H](O)[C@@H](O)[C@@H]2O)N(C)C1 (some centres undefined)
O=C1c2ccccc2-[n+]2ccc3c([nH]c4ccccc43)c21
COc1ccc(-c2nc(N3CCOCC3)c3sc(CN(C)c4ncc(C(=O)NO)cn4)cc3n2)cn1
CN[C@@H]1C[C@H]2O[C@@](C)([C@H]1OC)n1c3ccccc3c3c4c(c5c6ccccc6n2c5c31)C(=O)N[C@H]4O
CC[C@H]1OC(=O)[C@H](C)[C@@H](O[C@H]2C[C@@](C)(OC)[C@@H](O)[C@H](C)O2)[C@H](C)[C@@H](O[C@@H]2O[C@H](C)C[C@H](N(C)C)[C@@H]2O)[C@](C)(O)C[C@@H](C)CN(C)[C@H](C)[C@@H](O)[C@]1(C)O
CCC[C@H](Nc1nc(-c2ccc(NC(=O)NCC)c(OC)c2)ncc1C)c1cccnc1
COc1ncnc(NS(=O)(=O)c2ccc(N)cc2)c1OC
CC[C@]1(O)C[C@H]2CN(CCC3=c4ccccc4=N[C]3[C@@](C(=O)OC)(c3cc4c(cc3OC)N(C)[C@H]3[C@@](O)(C(N)=O)[C@H](O)[C@]5(CC)C=CCN6CC[C@]43[C@@H]65)C2)C1
COc1ccc(-c2ccc3ncc4c(c3c2)n(-c2ccc(N3CCNCC3)c(C(F)(F)F)c2)c(=O)n4C)cn1
CCOC(=O)[C@H](CCc1ccccc1)N[C@H]1CS[C@H](c2cccs2)CN(CC(=O)O)C1=O
CCCCCCCCCCOc1cc2c(=O)c(C(=O)OCC)c[nH]c2cc1OCC
CC(C)n1nc(-c2ccc3oc(N)nc3c2)c2c(N)ncnc21
Cc1cn(-c2cc(NC(=O)c3ccc(C)c(Nc4nccc(-c5cccnc5)n4)c3)cc(C(F)(F)F)c2)cn1
COc1ncc(-c2ccc3nccc(-c4ccnnc4)c3c2)cc1NS(=O)(=O)c1ccc(F)cc1F
